The nature of assay [1]: qHTS assay to identify small molecule agonists of the hypoxia (HIF-1) signaling pathway - cell viability counter screen (AID 1224844; calls by dose curve; also: nearly all actives have a fitted effect of over 50% in size; also: potency is read from the fitted curve at half-maximal effect). The gist of the method: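 Multiplexed with the HRE beta-lactamase assay, this viability read used CellTiter-Glo luminescence (30 min, RT) on HRE-bla ME-180 cells treated 17 hrs with compounds in 0.5% dialyzed FBS medium.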
The nature of assay [2]: qHTS assay to identify small molecule agonists of the hypoxia (HIF-1) signaling pathway (AID 1224846; active = well fitted activation curve with a large enough effect in the signal ratio in the repeat runs, not every such curve was filed as active; the % refers to the signal ratio). The method in brief:
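Hypoxia-pathway activation was scored as increased beta-lactamase from an HRE-controlled reporter in ME-180 cells; plated at 2,000 cells per well with 0.5% dialyzed FBS, they were exposed 17 hrs to compounds and then given CCF4-AM.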
A general note: Quantitative high-throughput screening tests each substance at several concentrations.

The nature of assay [3]: qHTS assay to identify small molecule agonists of H2AX - cell viability counter screen (AID 1224847; calls by dose curve; also: nearly all actives have a fitted effect of over 30% in size; also: potency is read from the fitted curve at half-maximal effect;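 as to activity change, negative = cytotoxicity: wild-type CHO-K1 cells; top concentration of the series differs between compounds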). The method in brief: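 CHO-K1 cells plated overnight at 37C, then exposed 3 h at 37C to compounds at 15 concentrations (0.76% DMSO final). Viability by CellTiter-Glo luminescence after 30 min at room temperature.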
Assay [4] can be described thus: qHTS RealTime-Glo MT Cell Viability Assay in HepG2 cells - 40 hour (AID 1224870). Also: nearly all actives have a fitted effect of over 50% in size. Also: potency is read from the fitted curve at half-maximal effect. The method in brief: (§1)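 Real-time viability: cells seeded at 600 per well together with NanoLuc and cell-permeant prosubstrate, compounds added after 5 h incubation. Luminescence tracked at 0, 8, 16, 24, 32 and 40 h of exposure.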
A short description of assay [5]: A CellTox Green Cytotoxicity Assay to monitor cytotoxicity in HEK293 cells - 40 hour (AID 1224871). Also: nearly all actives have a fitted effect of over 45% in size. Also: potency is read from the fitted curve at half-maximal effect. The method in brief:
(§2)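 Seeding of HEK293 cells together with cytotoxicity dye preceded a 5 h incubation at 37 C/5% CO2. Test compounds in DMSO were then added and fluorescence monitored across 40 h.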

A short description of assay [6]: qHTS RealTime-Glo MT Cell Viability Assay in HepG2 cells - 8 hour (AID 1224873). Also: nearly all actives have a fitted effect of over 55% in size. Also: potency is read from the fitted curve at half-maximal effect. The method in brief:
as §1

Assay [7] can be described thus: A CellTox Green Cytotoxicity Assay to monitor cytotoxicity in HEK293 cells - 24 hour (AID 1224875). Also: nearly all actives have a fitted effect of over 45% in size. Also: potency is read from the fitted curve at half-maximal effect. The gist of the method: as §2
Assay [8] can be described thus: qHTS RealTime-Glo MT Cell Viability Assay in HepG2 cells - 32 hour (AID 1224877). Also: nearly all actives have a fitted effect of over 55% in size. Also: potency is read from the fitted curve at half-maximal effect. The gist of the method:
(§3)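 HepG2 suspension premixed with RealTime-Glo reagents is plated at 600 cells per well and left 5 h at 37 C/5% CO2. Compounds in DMSO then go in, and bioluminescence reflecting viable cell number is recorded over 40 h.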

Assay [9] can be described thus: A CellTox Green Cytotoxicity Assay to monitor cytotoxicity in HepG2 cells - 24 hour (AID 1224878). Also: nearly all actives have a fitted effect of over 45% in size. Also: potency is read from the fitted curve at half-maximal effect. The gist of the method:
(§4)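 Nonlytic assay: viable cells exclude the dye, so fluorescence scales with cell death. HepG2 at 600 cells/well, compounds added after 5 h, signal read across 40 h.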

Assay [10] in a line: A CellTox Green Cytotoxicity Assay to monitor cytotoxicity in HepG2 cells - 40 hour (AID 1224879). Also: nearly all actives have a fitted effect of over 40% in size. Also: potency is read from the fitted curve at half-maximal effect. The method in brief:
as §4

The nature of assay [11]: qHTS RealTime-Glo MT Cell Viability Assay in HEK293 cells - 0 hour (AID 1224880). Also: top concentration of the series differs between compounds; nearly all actives have a fitted effect of over 45% in size. The gist of the method:
(§5)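 Tox21 screen in HEK293 using RealTime-Glo MT chemistry, with cells and reagent co-dispensed. Luminescence proportional to viable cell number was captured at intervals during 40 h compound exposure at 37 C.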

Assay [12] is described as follows: qHTS assay to identify small molecule antagonists of the estrogen related receptor (ERR) signaling pathway from Tox21 library (AID 1224848). Also: nearly all actives have a fitted effect of over 50% in size. Also: potency is read from the fitted curve at half-maximal effect. The method in brief:
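Antagonist-mode screen of the Tox21 10K library in an NTP-provided ERR reporter cell line; 18 h compound exposure at 37 C, luminescence measured with ONE-Glo.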

Assay [13] is described as follows: qHTS assay to identify small molecule agonists of the estrogen related receptor (ERR) signaling pathway from Tox21 library (AID 1224849; calls by dose curve; also: nearly all actives have a fitted effect of over 15% in size). Particulars: ERR reporter cell line, ONE-Glo luciferase, 18 h; at 92.4 µM (top of the series) unless noted. The gist of the method:
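Six hours post-seeding at 37 C/5% CO2, ERR cells receive DMSO-solubilised compounds; after 18 h at 37 C, ONE-Glo reagent is applied and luminescence recorded.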

Assay [14] can be described thus: qHTS RealTime-Glo MT Cell Viability Assay in HepG2 cells - 24 hour (AID 1224867). Also: nearly all actives have a fitted effect of over 50% in size. The gist of the method: as §3
A short description of assay [15]: qHTS RealTime-Glo MT Cell Viability Assay in HEK293 cells - 32 hour (AID 1224868). Also: nearly all actives have a fitted effect of over 50% in size. Also: potency is read from the fitted curve at half-maximal effect. As to activity change, negative = cytotoxic: top concentration of the series differs between compounds. The gist of the method: (§6)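 Reads taken at 0, 8, 16, 24, 32 and 40 h from the same wells. HEK293 cells (600/well) carried RealTime-Glo reagents from seeding, with compound added after a 5 h settle at 37 C.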
A short description of assay [16]: A CellTox Green Cytotoxicity Assay to monitor cytotoxicity in HEK293 cells - 0 hour (AID 1224869). Also: nearly all actives have a fitted effect of over 50% in size. The gist of the method:
as §2

Assay [17] is described as follows: qHTS RealTime-Glo MT Cell Viability Assay in HEK293 cells - 16 hour (AID 1224872). Also: nearly all actives have a fitted effect of over 50% in size. Also: potency is read from the fitted curve at half-maximal effect. As to activity change, negative = cytotoxicity: top concentration of the series differs between compounds. The method in brief:
as §6

Assay [18] is described as follows: qHTS RealTime-Glo MT Cell Viability Assay in HEK293 cells - 40 hour (AID 1224874). Also: nearly all actives have a fitted effect of over 50% in size. Also: potency is read from the fitted curve at half-maximal effect. Particulars: RealTime-Glo luminescence; max response: stronger effect = lower value. The method in brief:
as §5

Assay [19] is described as follows: A CellTox Green Cytotoxicity Assay to monitor cytotoxicity in HepG2 cells - 16 hour (AID 1224876). Also: nearly all actives have a fitted effect of over 45% in size. Also: potency is read from the fitted curve at half-maximal effect. The method in brief:
as §4

Data on 15 molecules can be found in PubChem BioAssay (Tox21).

Values without a mark were called inactive. Results filed as inconclusive are left out. Calls of active or inactive are those of the source. Unless noted, calls follow the shape of the dose curve; as a rule, active = well fitted curve in the direction sought with a large enough effect in the repeat runs; inconclusive = weak or mixed curves; inactive = no such curve, though single readings can be large; an effect the other way counts as inactive or inconclusive.
% is scaled to controls: 0 for no effect and ±100 for the full control effect.

Take `CC(C)Cc1ccc(C(C)C(=O)OCc2ccccn2)cc1` (configuration not stated): the Potency entry in [1], in [2], in assay [3], in assay [4], in assay [5] and in assay [6] was “inactive” in each case. Further, the Potency entry in assay [7], in assay [8], in assay [9], in [10] and in [11] was “inactive” each time.

As for `C=CCOc1ccccc1OCC(O)CNC(C)C` (configuration not stated), the Potency result in assay [1], in [3], in assay [12], in assay [14], in [15] and in [16] was “inactive” each time. The Potency result in assay [4], in assay [17], in assay [6], in assay [19], in assay [8] and in assay [9] was “inactive” in each case. The Potency result in assay [10] and in assay [11] was “inactive” each time. In addition, in assay [13], the activity change, positive = activation was 4.2% [at 42.5 µM]. Further, the max response in [18] is 4.45%.

Regarding `Cc1cccc(C)c1NC(=O)CN(CC(=O)O)CC(=O)O`, the Potency entry in assay [1], in [3], in assay [14], in [15], in [16] and in assay [4] was “inactive” each time. Moreover, the Potency entry in [5], in assay [17], in assay [6], in [7], in assay [8] and in [9] was “inactive” in each case. The Potency entry in assay [10] and in [11] was “inactive” in each case. For the same molecule, the max response in assay [18] is 5.56%.

With `O=C(O)C1(C(=O)Nc2ccc(Cl)cc2Cl)CC1`, the Potency entry in [1], in assay [3], in [14], in assay [15], in assay [16] and in assay [4] was “inactive” throughout. Also, the Potency result in assay [5], in assay [17], in [6], in [7], in [19] and in assay [8] was “inactive” each time. Also, the Potency result in [9] and in assay [10] was “inactive” throughout. Moreover, the max response in [18] was -17.6%.

Take `N=c1ccn2c(n1)O[C@H]1[C@H](O)[C@@H](CO)O[C@H]12`: the Potency result in [1], in [2], in assay [12], in assay [15], in assay [16] and in assay [4] was “inactive” in each case. Moreover, the Potency entry in assay [5], in assay [6] and in assay [8] was “inactive” throughout. Also, the activity change, positive = activation in assay [13] was -6.33%. The max response in assay [18] is 22.1%. Further, in [10], the Potency was 54.9 µM (active).

With `CCN(CC)CCOC(=O)C(c1ccccc1)C1CCCCC1` (configuration not stated), the Potency result in assay [1], in assay [2], in [16], in [4], in assay [6] and in assay [11] was “inactive” each time. In addition, the Potency was 21.3 µM (active) in [5], 23.9 µM (active) in assay [7], 23.9 µM (active) in [9] and 21.3 µM (active) in [10].

`CCc1cc(C2=C(C(=O)O)N(c3ccccc3C(F)(F)F)S(=O)(=O)c3ccccc32)cc2c1OCO2`: the Potency in assay [1] was 21.6 µM (active); in [12] it was 24.1 µM (active). Further, in assay [13], the activity change, positive = activation is -39.9%. The Potency entry in assay [14], in assay [15], in [16], in [4], in assay [5] and in [17] was “inactive” throughout. Besides, the Potency entry in assay [6], in assay [19], in assay [8], in [9] and in assay [10] was “inactive” each time. The max response in [18] was -24.9%.

In the case of `NCc1ccccc1Sc1ccccc1CO`, the Potency entry in [1], in assay [3], in assay [14], in [15], in assay [4] and in assay [17] was “inactive” throughout. Also, the Potency entry in [6], in [7], in assay [19], in assay [8], in assay [9] and in assay [10] was “inactive” throughout. In addition, in assay [11], the Potency entry is “inactive”. For the same molecule, in [18], the max response is -17%.

On to `Brc1c2ccccc2c(Br)c2ccccc12`, for which the activity change, negative = cytotoxicity in [1] was -13.7% [at 6.97 µM]; in assay [3], 5.06% [at 14 µM]; in assay [14] it was 2.73% [at 6.97 µM]; in [11] it was 0.766% [at 6.97 µM]. For the same molecule, the activity, negative = inhibition in [12] was 4.96% [at 8.39 µM]. Besides, the activity change, positive = activation in [13] was 2.61% [at 8.39 µM]. In addition, the activity change, negative = cytotoxic was 4.29% [at 6.97 µM] in assay [15], 1.43% [at 6.97 µM] in [4] and 0.723% [at 6.97 µM] in assay [8]. The cytotoxicity increase in [5] is -0.912% [at 6.97 µM]; in assay [10], -0.88% [at 6.97 µM]. For the same molecule, the viability change, negative = cytotoxic in assay [6] is 0.903% [at 6.97 µM]. Also, the max response in assay [18] is 1.72%. Also, the cytotoxicity in [9] is 2.45% [at 6.97 µM].

With `c1ccc(-c2ccccn2)nc1`, the Potency result in [1], in assay [3], in assay [14], in [15], in assay [4] and in [5] was “inactive” throughout. In addition, the Potency entry in [17], in assay [19], in assay [8], in assay [9] and in [10] was “inactive” in each case. Moreover, the activity change, positive = activation in [13] is -20.5%. For the same molecule, the max response in assay [18] was -0.479%.

On to `Clc1ccc2c(c1)CCc1cccnc1C2=C1CCNCC1`, for which the Potency result in assay [1], in assay [2], in assay [3], in assay [16], in assay [17] and in assay [7] was “inactive” in each case. The Potency is 23.9 µM (active) in assay [4], 26.8 µM (active) in [8], 23.9 µM (active) in assay [9] and 23.9 µM (active) in assay [10].

Consider `CCCCCCCCCc1ccc(OCCOCCO)cc1`, for which the Potency entry in [1], in assay [16] and in assay [11] was “inactive” each time. In addition, the Potency was 37.6 µM (active) in [3]; 1.15 µM (active) in assay [15]; 1.45 µM (active) in assay [17]; 1.03 µM (active) in assay [18]; 14.5 µM (active) in assay [7]; 20.5 µM (active) in assay [19]. Moreover, the Potency in [9] was 18.3 µM (active); in assay [10], 20.5 µM (active).

As to `COC(=O)c1ccc(I)cc1S(=O)(=O)NC(=O)Nc1nc(C)nc(OC)n1`, the Potency entry in [1], in assay [2], in [14], in assay [15], in [16] and in assay [4] was “inactive” each time. Further, the Potency entry in assay [5], in assay [6], in assay [7], in assay [19], in [8] and in assay [9] was “inactive” in each case. In addition, the Potency entry in assay [10] and in assay [11] was “inactive” in each case. Further, the max response in assay [18] is 0.658%.

For the molecule `Cc1ccc(C(=O)Oc2ccc(C(O)CNC(C)(C)C)cc2OC(=O)c2ccc(C)cc2)cc1` (configuration not stated), the Potency result in assay [1], in assay [3], in assay [16] and in assay [11] was “inactive” throughout. Also, the Potency in assay [4] was 23.9 µM (active); in assay [5], 23.9 µM (active); in assay [6] it was 21.3 µM (active); in assay [7], 23.9 µM (active); in assay [19], 21.3 µM (active); in [8], 23.9 µM (active). For the same molecule, the Potency was 21.3 µM (active) in assay [9] and 19 µM (active) in [10].

For `c1ccc(CNCCNCc2ccccc2)cc1`, the Potency entry in [1], in assay [3], in [14], in assay [15], in assay [16] and in assay [4] was “inactive” in each case. Moreover, the Potency entry in assay [5], in [7], in assay [19], in assay [8], in assay [9] and in assay [10] was “inactive” each time. Further, the Potency entry in [11] is “inactive”. The max response in [18] is 7.91%.
